# High-throughput results: PubChem BioAssay, National Center for Advancing Translational Sciences (NCATS)
# This is a sample that favours compounds with a hit; in the whole collection about 2.6% have one here.
# AmpC inh no det – blocks E. coli AmpC beta-lactamase in absence of detergent; P00811; AmpC nitrocefin hydrolysis, absorbance 480 nm, no detergent; Potency, µM (doses to about 28.7 µM), for the others: at the top dose activity change, negative = inhibition; actives 1.8% (n = 71,000); further: % of control where 0% means no effect
# Target sequence (P00811 whole entry, looked up): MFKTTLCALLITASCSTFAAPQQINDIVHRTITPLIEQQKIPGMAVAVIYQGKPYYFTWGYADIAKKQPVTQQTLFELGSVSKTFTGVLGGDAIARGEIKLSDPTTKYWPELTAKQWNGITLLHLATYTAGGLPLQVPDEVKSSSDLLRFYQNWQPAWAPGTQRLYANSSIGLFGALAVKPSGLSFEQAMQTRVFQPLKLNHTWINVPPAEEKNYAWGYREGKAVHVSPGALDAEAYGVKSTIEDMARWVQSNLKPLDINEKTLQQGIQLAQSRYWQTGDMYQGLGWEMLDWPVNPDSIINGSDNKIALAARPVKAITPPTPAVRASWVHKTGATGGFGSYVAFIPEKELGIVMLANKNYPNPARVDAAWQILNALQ
#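 AmpC, 20 mM phosphate pH 7.0; 15 min cpd preinc, RT; start with nitrocefin (800 uM stock); A480 kinetic read, 20 s intervals, 4 min. No-enzyme wells = negative control.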
# Prx2 Sm inh – Schistosoma mansoni Prx2 inhibition; S. mansoni Prx2 activity coupled to TGR/GSH (TGR is thioredoxin glutathione reductase), NADPH fluorescence loss, qHTS; Potency, µM; actives 0.07% (n = 65,000)
#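 Coupled assay in which S. mansoni TGR passes NADPH reducing equivalents via glutathione to Prx2, which reduces H2O2. Compounds were preincubated 15 min at room temperature with 25 nM TGR/50 nM Prx2 mix. Kinetic NADPH fluorescence loss (ex 365/em 450 nm) was monitored.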
# Anthrax LT inh – anthrax lethal toxin internalization inhibition. Cells, anthrax lethal toxin internalization, FRET ratio (460/530). Potency, µM (highest dose often 40 µM), for inactives: at the top dose activity change, negative = inhibition, usual class: inhibitors. actives 0.67% (n = 70,000); further: on the % scale 0 is the no-effect control and ±100 the full control effect; nearly all actives have a fitted effect of over 50% in size
# AmpC det inh – AmpC beta-lactamase inhibition, detergent assay | P00811 | purified AmpC, nitrocefin hydrolysis with detergent | Potency, µM (doses to about 28.7 µM), without a hit: at the highest dose activity change, negative = inhibition | actives 0.09% (n = 71,000) | AID 584; active means well fitted curve in the direction sought with a large enough effect; inconclusive means small, poorly fitted or top-dose-only effect; further: on the % scale 0 is the no-effect control and ±100 the full control effect
#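 E. coli AmpC (5.3 nM) in 20 mM phosphate pH 7.0 with 0.01% Triton X-100, preincubated 15 min RT with compound; nitrocefin (2 uL of 800 uM stock) hydrolysis followed by 480 nm absorbance every 20 s over 4 min.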
# * hit, by the source's call; i = inactive; ? = inconclusive; nt = no result given; [ ] = remark or other dose. Unless noted, the call rests on the fitted dose curve. Potency means the concentration at half of the fitted maximal effect.
SMILES,AmpC inh no det,Prx2 Sm inh,Anthrax LT inh,AmpC det inh
CC(=O)c1cccc(NC(=O)c2cnn3ccccc23)c1,3.98µM*[single pt active],>57,13.4%,10.2%
CC(C)N(Cc1nc(-c2ccccc2)no1)C(=O)COc1ccccc1,3.98µM*[single pt active],>57,?,13.9%
CC(C)COc1cc(=O)[nH]c(SCC(C)C)n1,0.1%,i,-1.1%,-10.6%
NC(=O)C1CCN(Cc2nnnn2Cc2ccco2)CC1,2.9%,>57,-7.1%,-0.6%
O=C(NCC1c2ccccc2CCN1C(=O)CN1CCOCC1)C1CCCCC1 (stereo not drawn),10.5%,>57,5.8%,-2.0%
CCN(CCCNC(=O)C1CCN(S(=O)(=O)c2cccc3nonc23)CC1)Cc1ccccc1,12.0%,>57,8.6%,7.9%
CCOC(=O)N1CCN(c2c(NCCCN(C)c3ccccc3)c(=O)c2=O)CC1,3.98µM*[single pt active],>57,-0.6%,12.0%
Cc1ccc2oc(=O)c3cc(C(=O)N4CCN(C(=O)c5ccco5)CC4)sc3c2c1,2.4%,>57,-4.1%,12.5%
CCCS(=O)(=O)N1CCC(C(=O)N2CCc3ccccc3C2)CC1,16.8%,>57,5.4%,-2.8%
COc1ccc2[nH]cc(CCNc3ncnc4ccc(-c5ccccc5OC)cc34)c2c1,10.3%,>57,10µM*,9.3%
COc1ccc(Cl)cc1-c1nc(-c2ccc(Br)o2)no1,3.16µM*[single pt active],>57,-8.1%,12.9%
O=C(N1CCOCC1)N1CCN(c2ccccc2F)CC1,3.98µM*[single pt active],>57,-8.8%,11.8%
CCOC(=O)C1CCCN(c2c(Nc3ccc(C)c(C)c3)c(=O)c2=O)C1 (stereo not drawn),3.16µM*[single pt active],>57,?,13.0%
COc1cccc(CNc2nc3nc(C)cc(C)n3n2)c1,26.4%,>57,8.4%,-4.4%
CCN(CC)C(=O)c1ccc(CS(=O)(=O)c2ccc(OC)cc2)o1,3.98µM*[single pt active],>57,-9.5%,13.9%
COc1cccc(Cn2c(=O)c(-c3ccc(F)cc3)nc3cnc(OC)nc32)c1,2.8%,>57,?,1.6%
Cc1cc(Br)ccc1OCC(=O)N(Cc1nc(-c2ccccc2)no1)C(C)C,21.0%,>57,?,3.1%
CCCNC(=O)CS(=O)Cc1nc(-c2cccc(OC)c2)oc1C (stereo not drawn),3.98µM*[single pt active],>57,4.4%,10.4%
Cc1cc(C)cc(NS(=O)(=O)c2ccc3[nH]cc(C(=O)NCc4ccco4)c(=O)c3c2)c1,12.6µM*[single pt active],>57,?,-2.2%
Cc1noc(C)c1-c1ccc2ncnc(NC3CCNCC3)c2c1,-7.7%,>57,2.5%,8.8%
COc1cc2c(c(OC)c1)C(c1ccncc1)CC(=O)N2 (stereo not drawn),-5.6%,>57,9.5%,4.1%
CCOC(=O)CCc1c(C)n(CC)c2ncnn2c1=O,3.98µM*[single pt active],>57,-3.2%,12.4%
CCCSCCCNC(=O)Cn1cc2c(n1)CCCCC2,46.6%,>57,6.2%,1.4%
O=C(Cn1ncc2c(=O)oc3ccccc3c21)NC1CC1,-0.5%,>57,-8.3%,-0.8%
COc1ccc(Cc2nc(-c3cccs3)no2)cc1OC,3.98µM*[single pt active],>57,-15.4%,5.6%
SMILES,AmpC inh no det,Prx2 Sm inh,Anthrax LT inh,AmpC det inh
Cc1cc(C(=O)N[C@H](c2ccccc2)[C@@]2(C)C[C@@H]2[C@@H](C)C(=O)Nc2ccc3ccccc3c2)n(C)n1,69.0%,>57,10µM*,-3.3%
COc1ccc(-c2nnc(SCC(=O)Nc3cccc(Cl)c3)o2)cc1,7.94µM*,>57,1.3%,2.7%
CCc1nnc(NC(=O)CSc2nnc(COc3ccccc3C)o2)s1,12.6µM*[single pt active],>57,-2.0%,-3.4%
CCC(=O)Nc1ccc(NC(=O)Cc2ccccc2)cn1,-5.1%,>57,11.0%,13.5%
Nc1nc2ccc(S(=O)(=O)c3ccc4nc(N)sc4c3)cc2s1,12.6µM*,>57,-5.2%,-4.9%
OC(CN1C2=NCCCN2c2ccccc21)c1ccc(Cl)cc1 (stereo not drawn),3.98µM*[single pt active],>57,?,13.0%
N#Cc1c(N)oc(-c2ccc3c(c2)OCO3)c1-c1ccc2c(c1)OCO2,10µM*,>57,4.9%,-1.8%
